Laboratory results: the supplement of paper PMC10941209

System: HFF
Test: cell viability relative to DMSO control; higher = less cytotoxic
Settings: 1 µM; 72 h
Experimental: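 Single-dose cytotoxicity screen of the MMV Pandemic Response Box at 1 uM on human foreskin fibroblasts (HFF), 72 h at 37 C. Viability measured by MTT (OD 550 nm) and normalised to the DMSO control (% survival).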

Row | SMILES | cell viability
1 | Clc1ccc(Cn2c(CN3CCCC3)nc3ccccc32)cc1 | 67.7%
2 | O=C1NC(=O)C(Br)=C1Br | 63.1%
3 | CC1CN(c2ncnc3c2c(-c2ccccc2)cn3-c2ccc(F)cc2)CC(C)O1 (configuration not stated) | 75.3%
4 | CNC(=O)C1O[C@@H](n2cnc3c(NCc4cccc(I)c4)nc(Cl)nc32)[C@H](O)[C@@H]1O (some centres not stated) | 61.2%
5 | CC1(C)C[C@H]1C(=O)N/C(=C\CCCCSC[C@@H](N)C(=O)O)C(=O)O | 71.5%
6 | Fc1ccc(-n2cc(Cn3c(-c4cccc(F)c4)nc4ccccc43)nn2)cc1 | 71.1%
7 | O=C(Nc1nnc(-c2ccc(Cl)cc2)o1)c1nc2ccccc2s1 | 65.8%
8 | CCn1cc(C(=O)O)c(=O)c2cc(F)c(N3CCNC(C)C3)c(F)c21 (configuration not stated) | 71.2%
9 | CC[C@@]1(O)C(=O)OCc2c1cc1n(c2=O)Cc2cc3c([N+](=O)[O-])cccc3nc2-1 | 53.1%
10 | Cc1nc2ccc(Oc3ccccc3)cc2c2c1CCN2CCc1ccccc1 | 76.7%
11 | Nc1cc(N)c2nc(-c3ccccc3)c(Nc3ccc(F)cc3)nc2c1 | 80.1%
12 | Cc1c(CN(C)C(=O)/C=C/c2cnc3c(c2)C(C)(C)C(=O)N3)oc2ccccc12 | 63.6%
13 | O=C(NC(=O)N1CCCc2ccccc21)c1cccc(Cl)c1 | 75.5%
14 | CNCC(=O)OCc1cccnc1N(C)C(=O)OC(C)[n+]1cnn(C[C@](O)(c2cc(F)ccc2F)[C@@H](C)c2nc(-c3ccc(C#N)cc3)cs2)c1 (some centres not stated) | 60.6%
15 | Cc1c[nH]c(=O)nc1NCc1ccccc1 | 66.7%
16 | C[C@H](c1cccc2ccccc12)N(C)Cc1ccccc1 | 65.7%
17 | CCCCCc1ccc(C(=O)NCCn2cc(CCCCCc3c[nH]c(N)n3)nn2)cc1 | 66.1%
18 | OCCC#Cc1nc(-c2ccc(F)cc2)c(-c2ccncc2)n1CCCc1ccccc1 | 81.7%
19 | Cc1cccc(CC(=O)N[C@H]2CCOC2=O)c1 | 77.2%

Row | SMILES | cell viability
20 | COCCn1cnc2c(O)nc(Nc3ccccc3)nc21 | 61%
21 | O=C(c1nc2c(C(F)(F)F)cc(C3CC3)cn2c1Cl)N1CCN([C@H]2CC[C@H](O)CC2)C(=O)C1 | 61.7%
22 | COc1ccc(OCc2ccc(COc3c(Cl)cccc3Cl)cc2)c(Cl)c1 | 60.4%
23 | O=C(NNC(=S)Nc1ccc(Cl)cc1)c1ccncc1 | 64.2%
24 | O=C(O)C(Cc1c[nH]c2ccccc12)N1C(=O)c2ccccc2C1=O (configuration not stated) | 68.5%
25 | CC1(C)Cc2c(C#N)c(SCCc3ccccc3)nc(N3CCOCC3)c2CO1 | 81.4%
26 | O=S(=O)(NCB(O)O)c1ccc(-c2nnn[nH]2)cc1C(F)(F)F | 70.9%
27 | C[C@H]1CC[C@@]2(O)C(C)(C)[C@@H]3CC[C@@]2(C)[C@H]1C3 | 65.2%
28 | NC(=O)c1c(N)sc2c1CCCCC2 | 74.1%
29 | Cc1c(F)cccc1NC(=O)Nc1ccc(Cl)c(S(=O)(=O)[C@H]2CCCNC2)c1O | 60.8%
30 | COc1ccc(CNC(=O)C(NS(=O)(=O)c2ccc3nc(C)sc3c2)C(C)C)cc1 (configuration not stated) | 64.5%
31 | CCc1c(O)nc2ccc(F)cc2c1OCC1CCC1 | 56.8%
32 | CN(C)CCCNC(=O)c1ccc(-c2cc(O)c3ncccc3c2)cc1 | 67.8%
33 | Cc1[nH]c2ccccc2c1CC(=O)N[C@@H](Cc1ccccc1)C(=O)N(C)c1ccccc1 | 69.6%
34 | COc1cc(NCc2ccc3nc(N)nc(N)c3c2C)cc(OC)c1OC | 63.7%
35 | O=C(NCc1ccc(F)cc1)c1c(O)c2ncccc2[nH]c1=O | 50.8%
36 | CC(C)C(=O)N[C@H]1[C@H]([C@H](O)[C@H](O)CO)OC(C(=O)O)=C[C@@H]1N=[N+]=[N-] | 56.6%
37 | O=C(NC1CCCc2c1[nH]c1ccc(Cl)cc21)c1ccccn1 (configuration not stated) | 67.4%
